Most compounds without a hit are left out; they make up all but 3.2% or so of the library.
Mtb UGM inh: inhibitors of M. tuberculosis UDP-galactopyranose mutase; purified UGM, fluorescence polarization probe displacement; inhibition, % at 10 µM; hit rate 0.06% among 320,000; AID 504406; P9WIQ1; in the data active = inhibition above about 10%, passing the limit was not always enough; inconclusive = no clear call, values can overlap the other calls
FBA Mtb inh: Mtb fructose-bisphosphate aldolase inhibition | P9WQA3 | purified M. tuberculosis FBA, fluorescence read-out | inhibition, % at 1 µM | hit rate 2.3% among 360,000 | AID 588726
Target sequence (P9WQA3 whole entry, looked up): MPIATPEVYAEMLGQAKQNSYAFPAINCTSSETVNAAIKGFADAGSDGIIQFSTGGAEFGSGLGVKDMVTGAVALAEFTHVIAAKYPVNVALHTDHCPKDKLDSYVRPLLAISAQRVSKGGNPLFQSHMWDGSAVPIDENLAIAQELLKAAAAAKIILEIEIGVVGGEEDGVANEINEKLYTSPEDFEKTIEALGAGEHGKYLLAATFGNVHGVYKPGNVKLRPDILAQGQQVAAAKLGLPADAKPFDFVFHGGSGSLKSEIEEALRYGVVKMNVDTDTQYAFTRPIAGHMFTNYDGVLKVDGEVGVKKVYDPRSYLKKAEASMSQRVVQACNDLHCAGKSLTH
GDH-TPI counter-1: GDH-TPI coupled enzyme inhibition counter-screen. GDH-TPI coupled enzyme counterscreen, NADH absorbance. inhibition, % at 4.8 µM. hit rate 1.2% among 360,000. AID 588335; in the data active = inhibition above about 30%
Rv3671c inh: inhibits the M. tuberculosis serine protease Rv3671c. P9WHR9. inhibition, % at 5.96 µM. hit rate 0.048% among 320,000. AID 2606; in the data active = inhibition above about 38%;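 also: extracellular domain of Rv3671c used as enzyme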
SSB-PriA inh: blocks PriA binding to SSB C-terminal tail | AlphaScreen SSBct-PriA binding, biotinylated peptide | inhibition, % at 33 µM | hit rate 0.6% among 430,000; in the data active = inhibition mostly above about 37%, no sharp cut-off; inactive = mostly below about 20%
Mtb bLac sens: beta-lactam sensitization of Mtb H37Rv; AID 434955; hit rate 0.27% among 330,000; M. tuberculosis H37Rv growth with meropenem, percent inhibition; inhibition, % at 25 µM; call rule not given here;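 also: growth measured after seven days incubation then overnight dye step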
Mtb FBA confirm: Mtb FBA inhibition, confirmed | purified M. tuberculosis FBA, fluorescence read-out | inhibition, % at 1 µM | shares compounds with FBA Mtb inh | hit rate 78% among 5,600
GDH-TPI counter-2: counter-screen for M. tuberculosis FBA inhibitors: GDH-TPI coupled enzyme inhibition; GDH-TPI coupled enzyme counterscreen, fluorescence; inhibition, % at 1 µM; shares compounds with FBA Mtb inh; hit rate 81% among 5,600; in the data active = inhibition above about 10%
A number is an active result. Rule as the data show it, unless noted: active = inhibition above about 27%; inactive = the rest.

How did N#Cc1nc(-c2ccco2)oc1N1CCC(Cc2ccccc2)CC1 do in these assays?
Mtb UGM inh: inactive; FBA Mtb inh: 29.5; GDH-TPI counter-1: inactive; Rv3671c inh: inactive; SSB-PriA inh: inactive; Mtb bLac sens: inactive; Mtb FBA confirm: inactive; GDH-TPI counter-2: inactive

How did C/C(C=NNC(=O)c1cccs1)=C\c1ccccc1 do in these assays?
SSB-PriA inh: inactive

How did O=C(O)C(Oc1ccc2c(-c3ccccc3)cc(=O)oc2c1)c1ccccc1 (stereo not drawn) do in these assays?
Mtb UGM inh: inactive; FBA Mtb inh: inactive; GDH-TPI counter-1: inactive; Rv3671c inh: inactive; SSB-PriA inh: inactive; Mtb bLac sens: inactive

How did S=C(NCCc1ccccc1)N/N=C/c1cccs1 do in these assays?
Mtb UGM inh: inactive; FBA Mtb inh: inactive; GDH-TPI counter-1: inactive; Rv3671c inh: inactive; Mtb bLac sens: inactive

What do the screens show for `c1ccc2c(N3CCOCC3)nc(N3CCOCC3)nc2c1`?
Mtb UGM inh: inactive; FBA Mtb inh: 110; GDH-TPI counter-1: inactive; Rv3671c inh: inactive; SSB-PriA inh: inactive; Mtb bLac sens: inactive; Mtb FBA confirm: active; GDH-TPI counter-2: 163

Results for COc1ccccc1C(c1nnnn1CCc1ccccc1)N1CCN(c2ccccc2)CC1 (stereo not drawn) ?
Mtb UGM inh: inactive; FBA Mtb inh: inactive; GDH-TPI counter-1: inactive; Rv3671c inh: inactive; SSB-PriA inh: inactive; Mtb bLac sens: inactive

How did CCN1C(=O)c2cccc3c(S(=O)(=O)N(C(C)=O)c4ccc(OC(C)=O)cc4)ccc1c23 do in these assays?
Mtb UGM inh: inactive; FBA Mtb inh: 53; GDH-TPI counter-1: inactive; Rv3671c inh: inactive; SSB-PriA inh: inactive; Mtb bLac sens: inactive; Mtb FBA confirm: active; GDH-TPI counter-2: active

What do the screens show for `COc1ccccc1C1C(=C(O)c2ccccc2)C(=O)C(=O)N1CC(C)C` (stereo not drawn)?
SSB-PriA inh: inactive

What do the screens show for `Cc1cccc(Oc2nc3ccccn3c(=O)c2/C=C(\C#N)C(=O)NC2CCS(=O)(=O)C2)c1C` (stereo not drawn)?
Mtb UGM inh: inactive; FBA Mtb inh: 51; GDH-TPI counter-1: inactive; Rv3671c inh: inactive; SSB-PriA inh: inactive; Mtb bLac sens: inactive; Mtb FBA confirm: 107; GDH-TPI counter-2: 80

What do the screens show for `CCCCNC(=S)Nc1ccc(-c2nc3ccc(C)cc3s2)cc1`?
Mtb UGM inh: inactive; FBA Mtb inh: 56; GDH-TPI counter-1: inactive; Rv3671c inh: inactive; SSB-PriA inh: inactive; Mtb bLac sens: inactive; Mtb FBA confirm: inactive; GDH-TPI counter-2: inactive

Results for O=C(Nc1nnc(C2CC2)s1)c1ccncc1 ?
Mtb UGM inh: inactive; FBA Mtb inh: inactive; GDH-TPI counter-1: inactive; Rv3671c inh: inactive; SSB-PriA inh: inactive; Mtb bLac sens: inactive

Results for COc1ccc(-c2ccc(-c3noc(C)n3)c(OC)n2)cc1 ?
Mtb UGM inh: inactive; FBA Mtb inh: 73.7; GDH-TPI counter-1: inactive; Rv3671c inh: inactive; SSB-PriA inh: inactive; Mtb bLac sens: inactive; Mtb FBA confirm: 92.9; GDH-TPI counter-2: 87.8

What do the screens show for `CCN(CC)CCOC(=O)c1cccc2c1-c1ccccc1C2O` (stereo not drawn)?
Mtb UGM inh: inactive; FBA Mtb inh: 29.0; GDH-TPI counter-1: inactive; Rv3671c inh: inactive; SSB-PriA inh: inactive; Mtb bLac sens: inactive; Mtb FBA confirm: 46.4; GDH-TPI counter-2: 35.1

Results for COC(=O)c1cc2c(s1)-c1ccc(OC)cc1CC2 ?
Mtb UGM inh: inactive; FBA Mtb inh: 109; GDH-TPI counter-1: inactive; Rv3671c inh: inactive; SSB-PriA inh: inactive; Mtb bLac sens: inactive; Mtb FBA confirm: 107; GDH-TPI counter-2: 94

Results for CCCC1Cc2nc(N3CCCCC3)c(C#N)cc2CO1 (stereo not drawn) ?
Mtb UGM inh: inactive; FBA Mtb inh: inactive; GDH-TPI counter-1: inactive; Rv3671c inh: inactive; SSB-PriA inh: inactive; Mtb bLac sens: inactive

Results for CCOC(=O)c1cc2nc(-c3ccco3)cc(C(F)(F)F)n2n1 ?
Mtb UGM inh: inactive; FBA Mtb inh: 28; GDH-TPI counter-1: inactive; Rv3671c inh: inactive; SSB-PriA inh: inactive; Mtb bLac sens: inactive; Mtb FBA confirm: active; GDH-TPI counter-2: active

What do the screens show for `O=C(COC(=O)c1ccccc1NCc1ccco1)Nc1ccc2c(c1)OCO2`?
Mtb UGM inh: inactive; FBA Mtb inh: 45; GDH-TPI counter-1: inactive; Rv3671c inh: inactive; SSB-PriA inh: inactive; Mtb bLac sens: inactive; Mtb FBA confirm: 64; GDH-TPI counter-2: 50

How did COc1ccc2sc(-c3ccc(N(C)C)cc3)c(C#Cc3cncn3C)c2c1 do in these assays?
Mtb UGM inh: inactive; FBA Mtb inh: 108; GDH-TPI counter-1: inactive; Rv3671c inh: inactive; SSB-PriA inh: inactive; Mtb bLac sens: inactive; Mtb FBA confirm: 127; GDH-TPI counter-2: 102

What do the screens show for `O=C(Oc1ccc2c(=O)c(Oc3ccc4ccccc4c3)coc2c1)c1ccco1`?
Mtb UGM inh: inactive; FBA Mtb inh: 40; GDH-TPI counter-1: inactive; Rv3671c inh: inactive; SSB-PriA inh: inactive; Mtb bLac sens: inactive; Mtb FBA confirm: 42; GDH-TPI counter-2: 35

Results for COC(=O)C1(C)NC(=O)c2ccccc2N1 (stereo not drawn) ?
Mtb UGM inh: inactive; FBA Mtb inh: 30; GDH-TPI counter-1: inactive; Rv3671c inh: inactive; SSB-PriA inh: inactive; Mtb bLac sens: inactive; Mtb FBA confirm: 39; GDH-TPI counter-2: 42

Results for CCc1ccc2oc(-c3ccc(NC(C)=O)cc3)nc2c1 ?
Mtb UGM inh: inactive; FBA Mtb inh: 69; GDH-TPI counter-1: inactive; Rv3671c inh: inactive; SSB-PriA inh: inactive; Mtb bLac sens: inactive; Mtb FBA confirm: 181; GDH-TPI counter-2: 126

Results for COc1ccc(OC)c(/C=C/C(=O)Oc2ccc(C(C)=O)cc2)c1 ?
Mtb UGM inh: inactive; FBA Mtb inh: 33; GDH-TPI counter-1: inactive; Rv3671c inh: inactive; SSB-PriA inh: inactive; Mtb bLac sens: inactive; Mtb FBA confirm: 132; GDH-TPI counter-2: 107

How did O=C(CCNC(=O)c1ccccc1)NN=Cc1ccc([N+](=O)[O-])cc1 do in these assays?
SSB-PriA inh: inactive

How did Cc1ccc2oc(-c3ccc(NC(=O)c4ccc5c(c4)OCO5)cc3)nc2c1 do in these assays?
Mtb UGM inh: inactive; FBA Mtb inh: inactive; GDH-TPI counter-1: inactive; Rv3671c inh: inactive; SSB-PriA inh: inactive; Mtb bLac sens: inactive

What do the screens show for `CC(NC(=O)CCc1nc2sc3c(c2c(=O)[nH]1)CCCCC3)c1ccc2c(c1)OCCO2` (stereo not drawn)?
SSB-PriA inh: inactive

What do the screens show for `Cc1cc(N2CCOCC2)nc2ccc(NC(=O)CCC(=O)N3CCC4(CC3)OCCO4)cc12`?
Mtb UGM inh: inactive; FBA Mtb inh: 58; GDH-TPI counter-1: inactive; Rv3671c inh: inactive; SSB-PriA inh: inactive; Mtb bLac sens: inactive; Mtb FBA confirm: active; GDH-TPI counter-2: active

How did Cc1c(OCC(=O)N2CCC(C(=O)O)CC2)ccc2c3c(c(=O)oc12)CCCC3 do in these assays?
Mtb UGM inh: inactive; FBA Mtb inh: 66.1; GDH-TPI counter-1: inactive; Rv3671c inh: inactive; SSB-PriA inh: inactive; Mtb bLac sens: inactive; Mtb FBA confirm: 69.7; GDH-TPI counter-2: 57.7

Source: PubChem (several laboratories)
